An excerpt weighted towards active compounds, which were near 3% of everything screened.
LmPK inh – inhibitors of Leishmania mexicana pyruvate kinase. Potency, µM (series often up to 57.5 µM), inactives show at the top dose activity change, negative = inhibition, usual class: inhibitors. purified LmPK, Kinase-Glo ATP luminescence, 1 h. 290,000 compounds, 0.37% hits. Q27686. AID 1721
Target sequence (Q27686 whole entry, looked up): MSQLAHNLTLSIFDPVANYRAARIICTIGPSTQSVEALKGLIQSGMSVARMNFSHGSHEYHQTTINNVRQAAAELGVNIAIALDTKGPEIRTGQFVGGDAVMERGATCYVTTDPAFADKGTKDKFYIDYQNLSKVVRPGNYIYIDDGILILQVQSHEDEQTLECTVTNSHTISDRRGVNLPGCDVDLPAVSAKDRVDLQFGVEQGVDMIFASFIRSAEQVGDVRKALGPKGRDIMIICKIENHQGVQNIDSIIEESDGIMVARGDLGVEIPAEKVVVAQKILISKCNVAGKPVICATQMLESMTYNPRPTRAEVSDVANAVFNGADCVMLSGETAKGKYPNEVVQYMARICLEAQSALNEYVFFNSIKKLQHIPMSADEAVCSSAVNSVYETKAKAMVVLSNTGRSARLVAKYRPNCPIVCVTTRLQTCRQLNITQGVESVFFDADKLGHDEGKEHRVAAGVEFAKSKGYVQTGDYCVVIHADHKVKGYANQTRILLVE
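qHTS format; LmPK 0.1 nM; substrates PEP 0.5 mM and ADP 0.1 mM. One-hour room-temperature incubation, then coupled luciferase luminescence; 0.5 nM enzyme wells mark activation.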
TbPYK inhibitor – inhibitors of Trypanosoma brucei pyruvate kinase; TbPYK enzyme, Kinase-Glo Plus ATP luminescence, 45 min; Potency, µM (highest dose often 76.8 µM), inactives show top-dose activity, negative = inhibition, actives largely listed as inhibitors; 410,000 compounds, 0.12% hits; AID 624173; also: nearly all actives have a fitted effect of over 50% in size
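Assay buffer: 50 mM TEA pH 7.2, 100 mM KCl, 10 mM MgCl2, 0.05% BSA, 0.01% Tween-20. Pyruvate kinase from T. brucei plus substrate met compound, then ADP (130 uM final). Luminescence was read post 45 min RT.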
Sm TGR inh – S. mansoni TGR enzyme inhibition. Q962Y6. AID 485364. 360,000 compounds, 3% hits. Potency, µM (series often up to 114 µM), for inactives: top-dose activity change, negative = inhibition, usual class: inhibitors. purified TGR, DTNB reduction, TNB absorbance 405 nm; also: nearly all actives have a fitted effect of over 60% in size
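TGR 20 nM + NADPH 100 uM (dispensed conc.), cpd preinc 15 min RT; start with NADPH (500 uM addition) then DTNB (15 mM addition). Kinetic TNB absorbance, 405 nm filter. Four-parameter Hill fit across titration.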
RE007 growth inh – less growth of the S. pombe RE007 Vpr strain | S. pombe RE007 Vpr strain, BacTiter-Glo ATP luminescence, 24 h | Potency, µM (series often up to 92.2 µM), for inactives: at the highest dose activity change, negative = less growth, usual class: inhibitors | 360,000 compounds, 0.21% hits | AID 651644; active = well fitted falling curve with a large enough effect; inconclusive = small, poorly fitted or top-dose-only effect; inactive = no such curve, though single readings can be large or run the other way; also: nearly all actives have a fitted effect of over 50% in size
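Fission yeast RE007 carrying one integrated HIV-1 vpr copy, seeded at OD 0.01 in PMG+AL medium with 23 nL pinned compound. Grown 24 h at 30 degrees; viability read by BacTiter-Glo luminescence after 5 min.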
Starred values were filed as active, the others as inactive; u = inconclusive; x = not tested or not shown; [ ] = another dose, or the depositor's remark. Unless noted, calls follow the shape of the dose curve; as a rule, active = well fitted curve in the direction sought with a large enough effect; inconclusive = small, poorly fitted or top-dose-only effect, or another doubt; inactive = no such curve, though single readings can be large; an effect the other way counts as inactive or inconclusive. % is scaled to controls: 0 for no effect and ±100 for the full control effect; potency is read from the fitted curve at half-maximal effect.

SMILES | LmPK inh | TbPYK inhibitor | Sm TGR inh | RE007 growth inh
Cc1ccc(C(=O)NC(=S)NNC(=O)c2ccc([N+](=O)[O-])cc2)cc1 | 6.6% | -8.0% | 1.0% | -6.7%
O=C(CCl)N(CCc1ccccc1)CCc1ccccc1 | -0.8% | 3.8% | 12.6µM* | 3.8%
O=C(NN=C1CCCC1)c1ccc(Cl)cc1 | -9.1% | -10.0% | 0.0% | -7.5%
Nc1ncnc(Sc2ccc(Cl)cc2)c1[N+](=O)[O-] | 1.8% | -14.2% | u | -19.6%
O=C(O)c1cc(N=Nc2c(O)ccc3ccccc23)cc(C(=O)O)c1 | u | 12.6µM* | -33.2% | -12.1%
COc1ccc(CCNC(=O)Cn2c(=O)cc(C(F)(F)F)c3c(C)nn(C)c32)cc1OC | x | 3.6% | 0.6% | x
CCOc1ccc(N2C(=O)C(Cl)=C(N3CCOCC3)C2=O)cc1 | 0.7% | -12.1% | 22.4µM* | 24.7%
COc1ccc(OC)c(S(=O)(=O)Nc2ccc(O)c3ccccc23)c1 | -1.2% | u | 10µM* | 3.9%
CCCCCCCC1=CC2=CC(=O)C(C)(OC(C)=O)C(=O)C2=CN1CCc1ccccc1 (stereo not drawn) | 0.1% | x | -4.5% | x
CN(C)C=Nc1nc2ccccc2nc1N1CCCC1 | -0.6% | -9.6% | 39.8µM* | u
Cc1ccc2c(NCc3ccco3)nc(NC(C)C)nc2c1 | x | -0.1% | x | u
Cc1[nH]c2ccccc2c1C(c1ccncc1)N1CCC(C)CC1 (stereo not drawn) | -6.0% | -7.7% | 2.51µM* | -2.8%
CCOC(=O)c1ccc(NC(=O)C2C3C=CC(O3)C2C(=O)O)cc1 (stereo not drawn) | 3.2% | x | 56.2µM* | x
Cc1ccc(Sc2ncnc(N)c2[N+](=O)[O-])cc1 | -2.2% | -4.3% | -12.6% | -2.6%
O=[N+]([O-])c1cccnc1S(=O)(=O)c1ccccc1 | -3.0% | -6.0% | 0.316µM* | 7.3%
c1ccc(-c2ncc3ccccn23)cc1 | 6.4% | -2.9% | 39.8µM* | -17.3%
Clc1ccc(C(c2ccccc2)N2CCN(c3ccccn3)CC2)cc1 (stereo not drawn) | -0.5% | 2.0% | -0.8% | -27.4%
O=Cc1[nH]c2ccccc2c1N(C(=O)CCl)c1ccccc1 | 2.8% | 2.0% | 0.891µM* | 2.6%
COc1ccc(-c2nc3c(c4c2C[C@H](c2ccccc2)OC4)CN(C(=O)NCCc2c[nH]c4ccccc24)CC3)c(C)c1 | -10.0%[11.5 µM] | x | x | x
COc1ccccc1OCC(=O)Nc1ccccn1 | 12.6µM* | u | 0.0% | u
O=C(C[n+]1ccc2ccccc2c1)c1cccc2ccccc12 | 1.1% | -10.1% | 25.1µM* | -23.8%
CCOC(=O)c1cc(C)n(CC2CCC(C(=O)Nc3ccccc3OC)CC2)c1C (stereo not drawn) | x | 1.8% | 3.2% | x
CC(C)N1CCc2c(sc(NC(=O)c3ccc(S(=O)(=O)N4CCOCC4)cc3)c2C#N)C1 | -0.7% | 0.3% | 44.7µM* | 11.5%
O=C(CCN1CCN(c2ccccc2F)CC1)c1ccc(Br)cc1 | -7.1% | -14.3% | 0.0% | 31.6µM*
Cc1ccc(CN2CCCn3nc(C(=O)NCc4ccc(N(C)C)cc4)cc3C2=O)cc1 | x | -4.8% | 2.1% | x
SMILES | LmPK inh | TbPYK inhibitor | Sm TGR inh | RE007 growth inh
CCC(=O)Nc1ccc(C(=O)CN2CCC(C)CC2)cc1 | 12.5% | x | 31.6µM* | x
CCOC(=O)[C@]12CCCC=C1N(Cc1ccco1)C(=O)[C@H](CC(=O)NCCCN1CCCC1=O)C2 | x | -2.2% | x | 5.8%
O=C(CCN1CCN(c2ccccc2)CC1)c1ccc(Br)cc1 | 1.2% | 1.0% | 0.0% | u
Cc1[nH]c(=O)[nH]c(=O)c1S(=O)(=O)Nc1ccc(F)c([N+](=O)[O-])c1 | -4.5% | -6.1% | -23.3% | 6.8%
O=[N+]([O-])c1ccc(S(=O)(=O)NNC(=S)NCCc2ccccc2)cc1 | -9.9% | 0.6% | 1.78µM* | -0.7%
Cc1ccc(C(=O)CSc2nc(-c3ccccc3)nc3c2CCCC3)cc1C | x | -9.2% | 0.4% | x
CC(=O)c1ccc(S(=O)(=O)Nc2ccc(C(=O)NCC(c3cccs3)N3CCOCC3)cc2)cc1 (stereo not drawn) | x | -3.3% | 14.1µM* | -12.3%
O=[N+]([O-])c1nn(-c2ccc3c(c2)OCCO3)n(O)c1=NCc1ccccc1Cl | -5.6% | 1.0% | 2.7% | 15.7%
CCOC(=O)c1ccccc1NC(=O)CCc1c(C)nc2ncnn2c1C | x | 5.9% | 0.8% | x
O=C(NNC(=S)NC(=O)c1ccc(Br)cc1)c1ccc([N+](=O)[O-])cc1 | 15.2% | -10.3% | 100µM* | 18.7%
COc1ccccc1C(C[N+](=O)[O-])c1c(N)n(C)c(=O)n(C)c1=O (stereo not drawn) | -2.0% | 2.0% | -10.9% | 35.5µM*
O=C1NC(=S)S/C1=C\c1coc2ccccc2c1=O | -16.8% | -11.6% | u | -20.4%
CCOC(=O)c1ccc(NC(=O)c2c(NC(=O)CCC(=O)O)sc3c2CCCCC3)cc1 | -0.6% | 0.1% | 0.0% | -13.1%
CCn1c2c(c(=O)n3ncc(C(=O)Nc4ccc(C(=O)OC)cc4)c13)CN(Cc1ccc(OC)cc1)CC2 | x | u | -15.8% | x
N/C(=N\OC(=O)c1ccc([N+](=O)[O-])cc1Cl)c1ccccn1 | 17.8µM* | u | u | -0.9%
CCCN(CCC)C(=O)C(CCC(=O)OCCCN1CCN(CCOC(=O)Cc2c(C)n(C(=O)c3ccc(Cl)cc3)c3ccc(OC)cc23)CC1)NC(=O)c1ccccc1 (stereo not drawn) | x | -5.6% | x | x
Cc1c(C(=O)N(C)c2cccc(C(F)(F)F)c2)sc2nc3n(c(=O)c12)CCCCC3 | x | -4.0% | 10µM* | x
CC(C)(C)C(=O)CN1CCN(S(=O)(=O)c2ccc(F)cc2)CC1 | 3.4% | -5.3% | u | 1.1%
O=C(Nc1ccc(Br)cc1)c1cc([N+](=O)[O-])cc([N+](=O)[O-])c1 | 8.4% | -27.0% | -19.2% | 3.1%
Cc1occc1C(=O)NCc1ccccc1 | 1.0% | -2.4% | u | -7.9%
CC(C)CC(=O)Nc1ccc(C(=O)CN2CCC(C)CC2)cc1 | 0.2% | 1.4% | 20µM* | -19.8%
CC(C)N(CC#CC(O)(c1ccccc1)c1ccccc1)C(C)C | 4.1% | 5.6% | 39.8µM* | -8.9%
Cc1ccc(CCNC(=O)CCCn2c(=O)c3cccn3c3ccc(F)cc32)cc1 | x | -4.5% | -10.2% | x
O=C(CCS(=O)(=O)c1cccs1)Nc1ccc(C(=O)Nc2ccccc2F)cc1 | x | 0.1% | -2.8% | x
Cc1ccc(-c2ccc(/C=C3/NC(=O)NC3=O)o2)cc1[N+](=O)[O-] | 2.1% | 1.4% | -10.5% | -2.3%
COCC(=O)N1CCC2(CC1)CN(c1ccc(-c3ccccc3)cc1)C2 | x | -18.6% | x | x
CCn1c(SCc2c(Cl)cccc2Cl)nnc1-c1nn(-c2ccccc2)ccc1=O | 2.2% | -13.1% | 100µM* | 2.8%
N/C(CS(=O)(=O)c1ccccn1)=N\OC(=O)c1ccccc1Cl | 0.9% | 1.4% | 39.8µM* | -7.8%
Nc1ncnc(Sc2ccccc2)c1[N+](=O)[O-] | -2.5% | -5.6% | 12.6µM* | -24.8%
COC/C=C/C1=CC2=CC(=O)C(C)(OC(=O)c3cnc4ccccc4n3)C(=O)C2=CN1Cc1ccccc1 (stereo not drawn) | -3.0%[11.5 µM] | 2.8% | u | -7.8%

From PubChem
